Test results reported in PubChem BioAssay (EPA / NIEHS).
Records with an inconclusive call do not appear. The source made the active and inactive calls. How the source made its calls: active means hit-call score of the fitted dose curve at least 0.9, where 1 is the maximum; inconclusive means response in the unintended direction; inactive means score below 0.9.

Each compound was assayed against rat CYP2C12, Cyp2c12 (gene 25011) (UniProt P11510) (assay: NVS_ADME_rCYP2C12: NovaScreen (NVS) CYP450-related Enzyme Activity (ADME) Assay for rat CYP2C12 (AID 2283119)).
Description: NVS_ADME_rCYP2C12 is a biochemical, single-readout assay that uses extracted gene-proteins in a cell-free assay. Measurements were taken 0.5 hour after chemical dosing in a 96-well plate.NVS_ADME_rCYP2C12 is one of one assay component(s) measured or calculated from the NVS_ADME_rCYP2C12 assay. It is designed to make measurements of enzyme activity, a form of enzyme reporter, as detected with fluorescence intensity signals by Fluorescence technology.Data from the assay component NVS_ADME_rCYP2C12 was analyzed into 1 assay endpoint. This assay endpoint, NVS_ADME_rCYP2C12, was analyzed in the positive analysis fitting direction relative to Acetonitrile as the negative control and baseline of activity. Using a type of enzyme reporter, loss-of-signal activity can be used to understand changes in the enzymatic activity as they relate to the gene Cyp2c12. Furthermore, this assay endpoint can be referred to as a primary readout, because this assay has produced multiple assay endpoints where this one serves a enzymatic activity function. To generalize the intended target to other relatable targets, this assay endpoint is annotated to the cyp intended target family, where the subfamily is xenobiotic metabolism.
Binding assays used specific radioligands (tritiated, iodinated) with non-radioactive competitive displacement ligands in agonist or antagonist protocols (as indicated) and various reference compounds and inhibitors to titrate specific binding to receptors and transporters. Most enzyme assays (CYPs, kinases, phosphatases, proteases, HDACs) used recombinant protein and specific substrates (fluorescence mostly, some colorimetric and radioactive) and inhibitors, followed by a biochemical separation of substrate and product. All assays for the biochemical HTS were initially run in duplicate at a single concentration (10 uM for CYP450 assays and 25 uM for all others). […] Each assay was run with positive and negative controls, and concurrent controls on every plate. The follow-up (secondary) screen tested active chemical-pairs in concentration series, as well as a few additional assays not tested in the primary screen, some selected negative inactives, and several cases re-run in the concentration series for confirmatory purposes.

Sequence of rat CYP2C12, Cyp2c12 (gene 25011) (P11510 whole entry, looked up): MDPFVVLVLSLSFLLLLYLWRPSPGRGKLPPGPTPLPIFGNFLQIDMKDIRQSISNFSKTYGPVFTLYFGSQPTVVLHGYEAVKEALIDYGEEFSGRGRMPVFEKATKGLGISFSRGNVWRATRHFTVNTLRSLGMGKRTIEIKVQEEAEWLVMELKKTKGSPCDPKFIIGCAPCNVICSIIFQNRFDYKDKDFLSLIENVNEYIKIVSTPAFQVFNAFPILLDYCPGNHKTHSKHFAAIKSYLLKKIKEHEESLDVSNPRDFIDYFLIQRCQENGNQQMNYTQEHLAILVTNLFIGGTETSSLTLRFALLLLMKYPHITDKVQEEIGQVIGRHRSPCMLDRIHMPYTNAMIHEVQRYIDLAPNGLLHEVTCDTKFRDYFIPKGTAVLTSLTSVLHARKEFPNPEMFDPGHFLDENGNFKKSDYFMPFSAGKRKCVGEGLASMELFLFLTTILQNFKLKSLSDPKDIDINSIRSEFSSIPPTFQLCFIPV

Row | SMILES | outcome | AC50
1 | O=C1c2ccccc2C(=O)N1SC(Cl)(Cl)Cl | inactive | –
2 | [2H]C1([2H])[n+]2ccccc2-c2cccc[n+]2C1([2H])[2H] | inactive | –
3 | O=C(Nc1ccccc1)Nc1cnns1 | inactive | –
4 | N#Cc1c(Cl)c(Cl)c(Cl)c(C#N)c1Cl | inactive | –
5 | CCCN(CCOc1c(Cl)cc(Cl)cc1Cl)C(=O)n1ccnc1 | – | 4.58 µM (active)
6 | COP(=S)(OC)Oc1ccc([N+](=O)[O-])cc1 | – | 6.47 µM (active)
7 | CCOC1Oc2ccc(OS(C)(=O)=O)cc2C1(C)C (stereo not given) | – | 2.33 µM (active)
8 | O=C(NC(=O)c1c(F)cccc1F)Nc1ccc(OC(F)(F)C(F)OC(F)(F)F)c(Cl)c1 (stereo not given) | inactive | –
9 | CNC(=O)Oc1ccccc1OC(C)C | inactive | –
10 | CC(C)(C)C(O)/C(=C\c1ccc(Cl)cc1Cl)n1cncn1 (stereo not given) | – | 1.25 µM (active)
